From PubChem BioAssay AID588453 (National Center for Advancing Translational Sciences (NCATS), 2011)
Hit rate of the full screen: of about 390,000 compounds, about 4,000 (1%) were called active. Inconclusive results (about 4%) are left out. For the sample, actives were picked, then their nearest neighbours and some compounds at random. Unmarked numbers belong to inactive results. Calls come from the whole dose curve; as a rule, active = well fitted inhibition curve with a large enough effect; inconclusive = small, poorly fitted or top-dose-only effect; inactive = no such curve, though single readings can be large or run the other way.

Each compound was assayed against Thioredoxin reductase 1, cytoplasmic (Rattus norvegicus) (UniProt O89049) (assay: qHTS Assay for Inhibitors of Mammalian Selenoprotein Thioredoxin Reductase 1 (TrxR1): qHTS). Conditions: recombinant rTrxR1, NADPH fluorescence consumption, selenite substrate; series mostly up to 114 µM; activity change, negative = inhibition: at the top concentration.
Sequence of Thioredoxin reductase 1, cytoplasmic (Rattus norvegicus) (O89049 whole entry, looked up): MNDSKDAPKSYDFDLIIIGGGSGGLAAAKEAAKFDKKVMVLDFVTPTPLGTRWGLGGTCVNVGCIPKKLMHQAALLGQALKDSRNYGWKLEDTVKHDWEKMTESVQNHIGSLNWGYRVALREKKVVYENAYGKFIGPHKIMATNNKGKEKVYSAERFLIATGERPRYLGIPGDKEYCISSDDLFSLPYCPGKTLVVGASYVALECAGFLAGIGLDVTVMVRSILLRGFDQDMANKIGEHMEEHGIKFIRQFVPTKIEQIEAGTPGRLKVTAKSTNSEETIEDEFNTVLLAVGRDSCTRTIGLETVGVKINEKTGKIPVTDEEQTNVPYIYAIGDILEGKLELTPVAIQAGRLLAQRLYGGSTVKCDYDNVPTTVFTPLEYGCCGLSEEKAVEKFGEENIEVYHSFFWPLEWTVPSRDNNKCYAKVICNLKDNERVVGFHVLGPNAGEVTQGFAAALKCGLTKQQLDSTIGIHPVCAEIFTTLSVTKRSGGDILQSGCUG
Summary of the method: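 Rat TrxR1 (90 nM in the dispensed reagent) was pre-reduced with 400 uM NADPH for 5 min at room temperature, then incubated with compound for 15 min. After 400 uM selenite was added, NADPH fluorescence (Ex 340/Em 450 nm) was followed for 8 min.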
% is set by controls: 0 for no effect and ±100 for the full control effect; potency is the fitted concentration of half-maximal effect.
Note: nearly all actives have a fitted effect of over 65% in size.

SMILES | activity change, negative = inhibition | Potency
Cc1ccc(C2C(C#N)C(C#N)N3CCCN23)cc1 (stereo not drawn) |  | 22.4 µM (active)
Cc1cccc(CSc2nc3ccncc3n2CC(=O)N(C)C2CCCCC2)c1 | -2.23% | 
COc1ccc(-c2nc3sc(CCNS(=O)(=O)c4ccc(F)c(C)c4)c(C)n3n2)cc1 | 13.8% [at 57.1 µM] | 
CCCCOC(=O)CNc1nnc(SCC(=O)OCC)[nH]c1=O |  | 11.2 µM (active)
CC(Nc1ccc(-c2nc(-c3ccco3)no2)cc1[N+](=O)[O-])c1ccccc1 (stereo not drawn) |  | 44.7 µM (active)
CC(=O)OCC(NC(=O)C(Cc1ccccc1)NC(=O)OC(C)(C)C)C1OC(n2ccc(=O)[nH]c2=O)C(OC(C)=O)C1OC(C)=O (stereo not drawn) | 8.07% | 
COc1ccc(-c2cn3c(n2)sc2cc(C(=O)Nc4ccccc4F)ccc23)cc1 | 18.2% | 
CCOc1ccc(N2C(=O)CC(N(CCc3ccc(OC)c(OC)c3)C(=S)Nc3ccccc3)C2=O)cc1 (stereo not drawn) | -11.6% | 
COc1ccc(/C=C/C(=O)c2cc(Br)ccc(=O)c2O)cc1 |  | 35.5 µM (active)
CCNC(=O)Cn1nc(C)n2c(cc3c(OC)cccc32)c1=O | 19.1% | 
O=C(/C=C/c1ccco1)Nc1cccc(-c2nc3ccccc3[nH]2)c1 |  | 79.4 µM (active)
COc1ccc(S(=O)(=O)N/N=C\c2ccc(OC)c(COc3ccc(C)cc3[N+](=O)[O-])c2)cc1 | -5.22% | 
CC1CCN(S(=O)(=O)c2ccc3c(c2)N(CC(=O)NCCc2ccccc2)C(=O)CO3)CC1 | 20.4% | 
CCOC(=O)N1CCN(c2cc(C)c([N+](=O)[O-])cc2F)CC1 | 9.84% [at 57.1 µM] | 
COc1ccc(CCn2cc3c(c2-c2ccc(Br)cc2)c(=O)n(C)c(=O)n3C)cc1OC | 19.2% | 
CC(C)(C)c1cc(CN2CCN(CCC#N)CC2)cc(C(C)(C)C)c1O |  | 4.47 µM (active)
OC(Cc1ccc2ccccc2n1)c1ccc(Cl)c(Cl)c1 (stereo not drawn) | 24.6% [at 0.0914 µM] | 
Cc1cccc(NC(=O)CSc2nc3c([nH]c4ccccc43)c(=O)n2-c2cc(C)cc(C)c2)c1 | 16% [at 57.1 µM] | 
Cn1c(=O)c(Sc2ccc(Cl)cc2)c(O)c2ccccc21 | 7.28% [at 57.1 µM] | 
COc1ccc(C(=O)COC(=O)COc2ccc(C)c(C)c2)cc1 | -3.4% | 

SMILES | activity change, negative = inhibition | Potency
Cc1cccc(N2CCN(C(c3ccc(N(C)C)cc3)c3nnnn3C(C)(C)C)CC2)c1C (stereo not drawn) |  | 11.2 µM (active)
O=C(NCCC1=CCCCC1)c1ccc2c(c1)N(Cc1ccccc1F)C(=O)c1ccccc1S2(=O)=O | 41.9% | 
CCc1ccc(NC(=O)C2CCCN2S(=O)(=O)c2ccc3nc(-c4ccccc4)[nH]c3c2)cc1 (stereo not drawn) | 5.83% | 
Cc1ccc2nc(CNC(=O)c3ccccc3)[nH]c2c1 | 14.3% | 
C(=Nc1ccc(/C=C/c2ccnc3ccccc23)cc1)c1cc2c3c(c1)CCCN3CCC2 | -19.7% | 
O=C(O)CCS(=O)(=O)c1ccc(-c2ccccc2)cc1 | -6.99% | 
Cc1ccccc1CNC(=O)Cn1c(C)c2cnn(-c3ccccc3)c(=O)c2c1C | 23.6% | 
CCOc1cc2[nH]c(=S)n(Cc3ccc(C(=O)N4CCN(C)CC4)cc3)c(=O)c2cc1OCC | 10.9% | 
CC1(C)CC(=O)c2cc(C(=O)NCc3ccccc3)c(=O)[nH]c2C1 | 8.76% | 
COc1ccc(NC(=O)c2ccc3nc(CCc4ccccc4)oc3c2)c(OC)c1 | 22.7% [at 57.1 µM] | 
COc1ccc(CCNc2nc(-c3ccc(F)cc3)cc(C(F)(F)F)n2)cc1OC | 59% | 
CN(C)c1ccc(/C=C/c2sc3ccccc3[n+]2CCCCBr)cc1 | 26% | 
Brc1nc2ncnc(NCc3ccco3)c2[nH]1 | 24.3% [at 0.0914 µM] | 
CC(C)c1ccc(NC(=O)CN(C)S(=O)(=O)c2ccc3c(c2)c(=O)n(C)c(=O)n3C)cc1 | -3.44% | 
Cc1cccc(-c2nc(CS(=O)CC(=O)NC(C)CCc3ccccc3)c(C)o2)c1 (stereo not drawn) |  | 17.8 µM (active)
Nc1ncnc2nnsc12 | -0.422% | 
Cc1cc[n+](C2CCCCC2)cc1 | 16.9% | 
Cn1c(=O)oc2cc(S(=O)(=O)CCC(=O)NCCc3ccc(Cl)cc3)ccc21 | 4.76% | 
Nc1nc(Sc2ncccc2[N+](=O)[O-])n[nH]1 | 15.9% | 
O=C(CC1N=C2c3ccccc3N=C(SCc3ccc(F)cc3)N2C1=O)NCc1cccs1 (stereo not drawn) | 1.84% [at 57.1 µM] | 

SMILES | activity change, negative = inhibition | Potency
Cc1cccc(-n2ncc(Cl)c(Cl)c2=O)c1 |  | 44.7 µM (active)
Cc1ccc(NC(=O)Cn2nnc3sc4c(c3c2=O)CCC(C)C4)cc1 (stereo not drawn) | 6.32% [at 57.1 µM] | 
COc1ccc(Cl)cc1NC(=O)CCn1c(=O)c2cccn2c2ccccc21 | 13.6% | 
CC1CCCN(c2cc3c(cc2F)c(=O)c(S(=O)(=O)c2cccc(Cl)c2)cn3Cc2ccccc2)C1 (stereo not drawn) | 20.8% | 
CN(C(=N)N)c1ccc(/C=C2\C=Cc3ccccc32)cc1 | -2.12% | 
O=C(Nc1ccc2nc(SCCOc3ccccc3Cl)sc2c1)c1ccco1 | -8.93% | 
COc1ccc(C)cc1NC(=O)COCc1cc(-c2cccs2)on1 | 15% | 
CC1CCC2(CC1)N=C(c1ccccc1)C(=O)N2CC(=O)Nc1ccc(F)c(Cl)c1 (stereo not drawn) | -10.4% | 
CCOC(=O)c1c(-c2ccc(C)cc2C)csc1NC(=O)CSc1nnnn1C | -2.88% | 
Cc1ccc(C)c2sc(NC(=O)c3ccc(S(=O)(=O)N4CCCC4)cc3)nc12 | 29.7% [at 57.1 µM] | 
CCN1CCC2(CC1)N=C(c1ccc(F)cc1)C(=S)N2C(=O)c1ccc(C)cc1 |  | 15.8 µM (active)
CC(/C=C/c1ccccc1)=N\NC(=O)C1CC1(C)c1ccccc1 (stereo not drawn) | 12.3% | 
COc1cccc2sc(N(CCCN(C)C)C(=O)CCS(=O)(=O)c3ccccc3)nc12 |  | 1.58 µM (active)
Cc1cccc(NC(=O)C2CCN(S(=O)(=O)c3c(C)noc3/C=C/c3ccco3)CC2)c1 | -7.03% | 
Nc1ccccc1SC(C[N+](=O)[O-])c1ccccc1 (stereo not drawn) |  | 7.94 µM (active)
CC(C)(C)n1nnnc1C(c1ccc(Cl)cc1)N1CCSCC1 (stereo not drawn) | 13.3% | 
Cc1ccc(OCC(=O)Nc2cccc3c2CCCC3)cc1C | 7.88% | 
O=C(O)C1CC(=O)N(Cc2cccnc2)C1 (stereo not drawn) | -3.09% | 
